Data on 11 molecules can be found in ChEMBL document CHEMBL3988442, “University of Dundee, Small-Polar-MMV Screening Library” (2021).

For some of these results: Measured potencies and affinities stand elsewhere.

What all share (parameters): scale not given: direction of the effect not stated beside the values
Test [1] has as its target Protein translocase subunit SecA (Escherichia coli (strain K12)) (UniProt P10408). Description: Assay to Identify E. coli SecA ATPase Inhibitors. It counts as functional. Particulars: 30 µM.
The target in test [2] is T1, Ubiquitin-activating enzyme e1, putative (Leishmania donovani (strain BPK282A1)) (UniProt E9BSI1).
T1 sequence (whole entry): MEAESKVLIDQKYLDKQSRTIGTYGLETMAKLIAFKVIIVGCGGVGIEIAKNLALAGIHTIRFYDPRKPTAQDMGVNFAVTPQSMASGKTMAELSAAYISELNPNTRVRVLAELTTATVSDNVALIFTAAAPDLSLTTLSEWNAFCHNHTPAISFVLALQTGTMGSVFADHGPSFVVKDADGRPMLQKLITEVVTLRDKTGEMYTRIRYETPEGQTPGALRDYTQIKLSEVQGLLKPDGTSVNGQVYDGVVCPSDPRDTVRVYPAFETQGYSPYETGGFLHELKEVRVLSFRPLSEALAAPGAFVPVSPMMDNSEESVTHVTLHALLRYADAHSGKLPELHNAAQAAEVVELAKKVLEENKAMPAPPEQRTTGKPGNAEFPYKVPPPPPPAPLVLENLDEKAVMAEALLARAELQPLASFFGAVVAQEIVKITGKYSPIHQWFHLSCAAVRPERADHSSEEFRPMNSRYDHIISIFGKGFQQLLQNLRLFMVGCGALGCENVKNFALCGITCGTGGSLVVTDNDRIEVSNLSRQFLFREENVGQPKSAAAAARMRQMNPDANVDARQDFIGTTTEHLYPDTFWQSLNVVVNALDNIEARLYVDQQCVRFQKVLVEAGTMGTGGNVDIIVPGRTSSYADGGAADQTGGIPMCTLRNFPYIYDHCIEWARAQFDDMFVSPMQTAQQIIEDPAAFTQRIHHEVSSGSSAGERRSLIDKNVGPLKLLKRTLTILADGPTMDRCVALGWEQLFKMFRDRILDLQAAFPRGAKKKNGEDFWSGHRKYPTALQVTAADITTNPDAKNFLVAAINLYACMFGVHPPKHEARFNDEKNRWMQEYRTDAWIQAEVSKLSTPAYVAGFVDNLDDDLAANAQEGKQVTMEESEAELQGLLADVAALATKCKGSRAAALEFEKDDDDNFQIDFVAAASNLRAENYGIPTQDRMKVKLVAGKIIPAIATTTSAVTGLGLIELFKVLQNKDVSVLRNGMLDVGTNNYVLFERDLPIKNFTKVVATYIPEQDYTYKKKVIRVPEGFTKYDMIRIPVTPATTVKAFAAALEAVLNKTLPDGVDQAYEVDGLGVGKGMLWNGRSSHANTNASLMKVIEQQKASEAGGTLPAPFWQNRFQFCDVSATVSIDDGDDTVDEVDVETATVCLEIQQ
In words: Leishmania donovani Ubiquitin Activating Enzyme (LdE1). The class given is functional. Particulars: 30 µM.

Test [3] deals with AMP-activated protein kinase, AMPK (Homo sapiens) (UniProt P54646+O43741+P54619+Q9UGJ0+Q9Y478+Q13131+Q9UGI9). In words: AMP-dependent Kinase enzyme assay. An in vitro enzyme assay that detects ADP turnover that is directly proportional to AMPK activity. This uses naive AMPK that is activated during the assay with MK-8722. The class given is functional. The conditions noted are these: 30 µM.

Test [4] concerns the target Sialic acid-binding Ig-like lectin 9 (Homo sapiens) (UniProt Q9Y336). In words: Hs-Siglec9 ALPHAscreen SOP 20170721. Particulars: 10 µM.
A further test relates to Trypanosoma cruzi. Description: Trypanosoma cruzi phosphomannomutase and mannose-1-phosphate guanylyltransferase assay. The class given is functional. The conditions noted are these: 10 µM.
Test [5] deals with T2, Arginase-2, mitochondrial (Homo sapiens) (UniProt P78540).
T2 sequence (whole entry): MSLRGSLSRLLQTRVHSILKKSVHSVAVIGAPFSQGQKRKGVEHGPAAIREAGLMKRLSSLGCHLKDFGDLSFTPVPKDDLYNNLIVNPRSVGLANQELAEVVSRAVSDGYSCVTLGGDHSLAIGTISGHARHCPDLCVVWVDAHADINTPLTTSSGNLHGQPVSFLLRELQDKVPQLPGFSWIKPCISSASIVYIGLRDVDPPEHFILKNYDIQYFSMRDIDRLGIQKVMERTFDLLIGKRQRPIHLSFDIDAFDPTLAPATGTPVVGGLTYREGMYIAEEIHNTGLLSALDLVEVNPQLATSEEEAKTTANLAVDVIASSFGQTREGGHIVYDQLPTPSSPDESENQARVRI
Description: in vitro enzyme assay to detect the production of urea directly proportional to the activity of Arginase II. Also: in the data most compounds retested in dose-response had high values. The class given is functional. Particulars: 33.3 µM.

For test [6], the target named is T3, Proteasome subunit beta (Trypanosoma cruzi) (UniProt O96673).
T3 sequence (whole entry): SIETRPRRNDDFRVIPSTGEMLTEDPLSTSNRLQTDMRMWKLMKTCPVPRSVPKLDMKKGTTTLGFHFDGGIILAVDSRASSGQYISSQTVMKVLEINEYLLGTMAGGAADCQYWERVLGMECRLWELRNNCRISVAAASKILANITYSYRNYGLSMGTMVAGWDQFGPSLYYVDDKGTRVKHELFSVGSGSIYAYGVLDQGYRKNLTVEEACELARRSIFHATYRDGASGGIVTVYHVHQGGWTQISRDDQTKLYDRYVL
Description: Trypanosoma cruzi proteasome chymotrypsin-like activity (TcProtChymo) assay. Also: in the data most compounds retested in dose-response had high values. The class given is functional. Particulars: 9.37 µM.

Another test is filed under the species Homo sapiens. Description: To identify inhibition of the IFN signalling (Jak-Stat) pathway via expression of an eGFP reporter gene under the control of an IFN-stimulated response element (ISRE) containing MxA promoter. It counts as functional. Particulars: 30 µM.
Test [7] deals with T4, Tyrosyl-tRNA synthetase, putative (Trypanosoma cruzi (strain CL Brener)) (UniProt Q4DSP6).
T4 sequence (whole entry): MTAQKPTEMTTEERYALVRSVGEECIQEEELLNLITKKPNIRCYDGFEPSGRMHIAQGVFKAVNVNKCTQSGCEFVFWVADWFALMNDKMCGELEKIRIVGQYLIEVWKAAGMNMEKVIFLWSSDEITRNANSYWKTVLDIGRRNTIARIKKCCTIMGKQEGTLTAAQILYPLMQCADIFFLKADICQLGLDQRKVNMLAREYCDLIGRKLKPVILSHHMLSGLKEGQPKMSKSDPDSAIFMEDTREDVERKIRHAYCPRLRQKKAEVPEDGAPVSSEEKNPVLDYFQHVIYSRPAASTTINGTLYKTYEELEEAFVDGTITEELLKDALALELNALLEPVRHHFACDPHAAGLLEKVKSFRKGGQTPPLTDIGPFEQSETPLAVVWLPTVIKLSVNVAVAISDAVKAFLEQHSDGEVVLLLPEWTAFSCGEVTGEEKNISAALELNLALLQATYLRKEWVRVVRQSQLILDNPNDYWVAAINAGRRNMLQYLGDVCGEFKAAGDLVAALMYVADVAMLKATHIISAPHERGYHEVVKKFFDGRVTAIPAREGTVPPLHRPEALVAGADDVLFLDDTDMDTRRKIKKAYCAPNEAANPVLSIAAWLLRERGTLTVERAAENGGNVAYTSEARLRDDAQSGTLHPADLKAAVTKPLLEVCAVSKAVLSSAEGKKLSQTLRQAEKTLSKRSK
In words: Trypanosoma cruzi tyrosyl tRNA synthetase (TcYRS) _High Tyrosine SOP. Also: in the data most compounds retested in dose-response had high values. The conditions noted are these: 30 µM. It counts as functional.

Test [8] deals with T4, Tyrosyl-tRNA synthetase, putative (Trypanosoma cruzi (strain CL Brener)). In words: Trypanosoma cruzi tyrosyl tRNA synthetase (TcYRS) SOP. It counts as functional. Particulars: 30 µM.
Test [9] deals with Chromo domain-containing protein 1 (Saccharomyces cerevisiae (strain ATCC 204508 / S288c) (Baker's yeast)) (UniProt P32657). Description: ScCHD-1 Enzyme Inhibition Assay. Also: in the data most compounds retested in dose-response had high values. The class given is functional. Particulars: 30 µM.
Chromo domain-containing protein 1 (Saccharomyces cerevisiae (strain ATCC 204508 / S288c) (Baker's yeast)), sequence (P32657 whole entry, the tested form may be a part): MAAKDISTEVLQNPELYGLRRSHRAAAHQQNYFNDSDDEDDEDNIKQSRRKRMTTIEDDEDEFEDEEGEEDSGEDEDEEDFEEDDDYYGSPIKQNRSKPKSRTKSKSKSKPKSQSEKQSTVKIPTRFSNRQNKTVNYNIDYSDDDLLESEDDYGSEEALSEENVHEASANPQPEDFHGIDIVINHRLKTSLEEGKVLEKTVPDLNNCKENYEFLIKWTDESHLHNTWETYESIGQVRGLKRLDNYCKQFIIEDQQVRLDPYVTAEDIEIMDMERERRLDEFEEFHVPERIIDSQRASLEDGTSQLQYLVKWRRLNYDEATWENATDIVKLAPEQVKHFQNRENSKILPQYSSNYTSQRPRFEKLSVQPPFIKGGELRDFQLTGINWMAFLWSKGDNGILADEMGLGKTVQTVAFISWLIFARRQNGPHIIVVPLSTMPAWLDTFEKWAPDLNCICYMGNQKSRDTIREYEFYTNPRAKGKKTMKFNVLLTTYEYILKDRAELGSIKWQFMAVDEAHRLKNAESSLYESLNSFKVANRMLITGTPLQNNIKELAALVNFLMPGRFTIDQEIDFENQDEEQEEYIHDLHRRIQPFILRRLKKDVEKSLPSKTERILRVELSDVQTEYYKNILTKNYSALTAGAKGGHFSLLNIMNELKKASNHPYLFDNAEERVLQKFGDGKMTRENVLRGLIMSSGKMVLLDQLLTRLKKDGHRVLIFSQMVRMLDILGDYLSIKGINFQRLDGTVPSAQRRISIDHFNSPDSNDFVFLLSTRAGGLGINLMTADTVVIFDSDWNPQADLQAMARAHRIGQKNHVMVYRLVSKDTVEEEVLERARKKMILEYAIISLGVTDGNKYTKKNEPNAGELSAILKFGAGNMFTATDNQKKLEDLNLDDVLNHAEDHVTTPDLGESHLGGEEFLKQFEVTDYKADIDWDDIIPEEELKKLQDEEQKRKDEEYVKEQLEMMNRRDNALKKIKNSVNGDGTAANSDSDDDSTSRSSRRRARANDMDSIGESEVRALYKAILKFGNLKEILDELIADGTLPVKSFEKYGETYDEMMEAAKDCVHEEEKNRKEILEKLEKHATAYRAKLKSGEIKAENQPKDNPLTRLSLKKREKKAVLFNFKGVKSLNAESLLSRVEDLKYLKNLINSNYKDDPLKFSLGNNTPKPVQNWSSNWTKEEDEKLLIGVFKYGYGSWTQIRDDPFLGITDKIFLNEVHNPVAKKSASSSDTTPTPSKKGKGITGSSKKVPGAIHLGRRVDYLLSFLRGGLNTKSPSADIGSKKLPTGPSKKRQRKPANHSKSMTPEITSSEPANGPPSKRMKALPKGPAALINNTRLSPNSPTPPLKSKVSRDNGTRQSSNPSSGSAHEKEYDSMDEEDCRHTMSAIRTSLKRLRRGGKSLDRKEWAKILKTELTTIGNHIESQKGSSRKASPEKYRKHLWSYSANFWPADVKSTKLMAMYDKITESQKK

Protein translocase subunit SecA (Escherichia coli (strain K12)), sequence (P10408 whole entry): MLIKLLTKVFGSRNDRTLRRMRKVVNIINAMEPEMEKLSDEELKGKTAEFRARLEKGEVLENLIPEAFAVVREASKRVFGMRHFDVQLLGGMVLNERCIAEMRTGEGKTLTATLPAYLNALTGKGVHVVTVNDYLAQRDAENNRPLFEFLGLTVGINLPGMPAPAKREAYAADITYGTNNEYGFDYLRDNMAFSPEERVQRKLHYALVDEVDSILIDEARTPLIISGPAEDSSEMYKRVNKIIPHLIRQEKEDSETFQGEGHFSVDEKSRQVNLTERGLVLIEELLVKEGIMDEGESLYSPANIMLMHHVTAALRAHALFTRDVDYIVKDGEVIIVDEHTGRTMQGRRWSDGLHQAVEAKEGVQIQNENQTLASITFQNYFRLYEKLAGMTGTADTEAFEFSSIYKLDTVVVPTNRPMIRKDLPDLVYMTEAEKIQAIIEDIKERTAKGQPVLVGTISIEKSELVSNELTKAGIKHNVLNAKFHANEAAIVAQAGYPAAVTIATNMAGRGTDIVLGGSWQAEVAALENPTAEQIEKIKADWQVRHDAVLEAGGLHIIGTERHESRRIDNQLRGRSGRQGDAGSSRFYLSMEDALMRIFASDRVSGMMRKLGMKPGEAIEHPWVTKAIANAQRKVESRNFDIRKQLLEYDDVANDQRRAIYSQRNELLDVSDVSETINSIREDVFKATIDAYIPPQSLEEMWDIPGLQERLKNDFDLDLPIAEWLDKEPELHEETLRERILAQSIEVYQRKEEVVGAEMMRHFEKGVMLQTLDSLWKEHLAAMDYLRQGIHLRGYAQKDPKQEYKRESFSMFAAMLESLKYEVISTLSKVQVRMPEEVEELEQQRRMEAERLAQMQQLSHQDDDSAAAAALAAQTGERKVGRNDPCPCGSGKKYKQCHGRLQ
Sialic acid-binding Ig-like lectin 9 (Homo sapiens), sequence (Q9Y336 whole entry): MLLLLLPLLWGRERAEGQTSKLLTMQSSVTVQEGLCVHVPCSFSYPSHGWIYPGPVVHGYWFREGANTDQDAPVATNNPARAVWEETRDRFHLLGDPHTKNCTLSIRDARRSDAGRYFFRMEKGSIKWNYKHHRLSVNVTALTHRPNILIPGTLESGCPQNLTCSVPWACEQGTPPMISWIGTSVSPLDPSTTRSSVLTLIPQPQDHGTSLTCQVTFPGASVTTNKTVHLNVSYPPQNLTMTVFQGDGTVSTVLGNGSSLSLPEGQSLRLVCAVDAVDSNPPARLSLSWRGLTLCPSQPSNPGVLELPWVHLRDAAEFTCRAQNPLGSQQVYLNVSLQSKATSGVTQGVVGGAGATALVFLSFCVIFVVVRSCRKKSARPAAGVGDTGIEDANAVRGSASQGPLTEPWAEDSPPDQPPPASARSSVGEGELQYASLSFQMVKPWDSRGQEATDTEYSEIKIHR

As for `c1ccc(-c2nc(CN3CCCC(Cn4cncn4)C3)co2)cc1` (stereo unspecified), the Percent Effect in test [1] is -0.495%; in test [2] it was 29.1%; in test [3] it was -4%; in [4], -3.43%; with Trypanosoma cruzi, 1.54%; in test [5], -5.81%. Also, the Percent Effect in [6] is 18.2%; in the test filed under Homo sapiens it was 14.8%; in test [7], 6.25%; in test [8] it was 10.1%; in test [9], -13.6%.
Turning to `COc1ccc(C2=C(C)C(N3CCc4ccccc43)=NS2(=O)=O)cc1`, the Percent Effect was -1.62% in [1]; 20.8% in test [2]; -4.65% in test [3]; -5.53% in test [4]; 1.08% with Trypanosoma cruzi; 3.23% in [5]. In addition, the Percent Effect in test [6] was 12.7%; in the test filed under Homo sapiens, 9.51%; in [7] it was -1.06%; in test [8] it was 8.97%; in test [9], -11.2%.
`c1cc(CNCC2CNc3ccnn3C2)cc(N2CCCCC2)n1` (stereo unspecified): the Percent Effect in test [1] is -3.28%; in test [2], 19%; in test [3], -11.8%; in test [4] it was -8.9%; in the test on Trypanosoma cruzi, 13%; in test [5], -2.8%. In addition, the Percent Effect in test [6] was 27.1%; in the test filed under Homo sapiens, 1.88%; in test [7], 13.5%; in [8], 22.8%; in test [9] it was -27.6%.
For the molecule `CC(C)(C)SCCCC(=O)N1CCC(Nc2cccnn2)CC1`, the Percent Effect in [1] was -1.17%; in test [2] it was -2.7%; in test [3], -6.83%; in test [4], 13.1%; in the test on Trypanosoma cruzi, 0.283%; in [5], -1.6%. Moreover, the Percent Effect in test [6] was -1.98%; in the test listed under Homo sapiens, 8.77%; in test [7], 4.43%; in [8], 6.17%; in [9], 0.803%.
`Cc1ccc2c(n1)N(CCN(C)C)CCN(C(=O)c1ccc[nH]1)C2`: the Percent Effect was -0.711% in test [1]; 10.7% in test [2]; 6.26% in test [3]; -13% in [4]; -8.07% with Trypanosoma cruzi; 1.63% in test [5]. Moreover, the Percent Effect in test [6] was 18.6%; in the test listed under Homo sapiens, -6.38%; in test [7], 1.06%; in [8], 3.85%; in [9] it was -1.69%.
As to `Cc1nn(C)c(N(C)C)c1CNC1CCc2c(F)cccc21` (stereo unspecified), the Percent Effect in test [1] is 0.322%; in test [2], 13.2%; in test [3] it was -5.14%; in test [4] it was -4.54%; in the test on Trypanosoma cruzi, 4.89%; in test [5], 5.75%. Also, the Percent Effect is 17% in [6]; -1.05% in the test filed under Homo sapiens; 6.37% in [7]; 17.1% in test [8]; -6.66% in test [9].
In the case of `Cc1nn(C)c(C)c1CC(=O)N1CCC(N(C)c2cccnn2)CC1`, the Percent Effect was 0.112% in test [1]; 15.8% in [2]; 0.809% in [3]; -2.31% in test [4]; -2.82% in the test on Trypanosoma cruzi; 4.98% in test [5]. Besides, the Percent Effect in test [6] was 10.5%; in the test filed under Homo sapiens, 42.1%; in test [7], 3.43%; in test [8], 4.88%; in [9] it was -9.53%.
As for `Cc1cn2c(n1)CCC(NC(=O)c1cc(C(C)C)no1)C2` (stereo unspecified), the Percent Effect was -4.48% in test [1]; 10.4% in test [2]; 2.99% in test [3]; 6.7% in [4]; 1.67% in the test on Trypanosoma cruzi; 1.05% in test [5]. For the same molecule, the Percent Effect in test [6] was 4.93%; in the test filed under Homo sapiens, 3.25%; in [7] it was 6.67%; in test [8] it was 14.1%; in [9], -23%.
Turning to `Cn1ccnc1CN1CCN(CC(O)c2ccc(F)c(F)c2)CC1` (stereo unspecified), the Percent Effect was -8.39% in [1]; 10.4% in test [2]; -6.83% in test [3]; -0.647% in test [4]; -6.93% with Trypanosoma cruzi; 1.42% in test [5]. Further, the Percent Effect in test [6] is 0.507%; in the test filed under Homo sapiens it was 29.6%; in [7], 0%; in [8], -2.44%; in [9], -2.48%.
With `CN(C)c1nc2c(c(=O)[nH]1)CCN(C(=O)c1cccc3nccnc13)C2`, the Percent Effect is 1.03% in test [1]; 18.2% in [2]; -1.68% in test [3]; 4.82% in [4]; 1.87% in the test with Trypanosoma cruzi; -33.1% in [5]. Also, the Percent Effect in test [6] is 19.1%; in the test listed under Homo sapiens, 29.3%; in test [7], 8.6%; in test [8] it was 16.1%; in test [9], -3.03%.
As for `CCCNC(=O)CN1CCN(Cc2csc(C(C)(C)C)n2)CC1`, the Percent Effect in test [1] was -7.74%; in [2], 2.53%; in [3] it was -2.27%; in test [4], 0.111%; in the test with Trypanosoma cruzi it was -4.63%; in test [5], -1.14%. Moreover, the Percent Effect in test [6] is -7.62%; in the test filed under Homo sapiens, 20.3%; in [7], 2.46%; in test [8], -3.8%; in test [9], -1.83%.
